From PubChem BioAssay (NCI)
About 83,000 compounds went through this panel and 20% of them were active in at least one assay; those are over-represented in the sample as a whole.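 Step 1: grow cells in 96-well plates. Step 2: add test compound at a single concentration. Step 3: incubate 48 h. Step 4: record percent growth.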 Values without a mark were called inactive. Active and inactive are the calls of the source.

What follows are compounds tested on LOX IMVI melanoma (assay: NCI-60 one-dose screen, 48 h (100 = growth as untreated, 0 = no growth, -100 = all killed)). Conditions: 10 µM unless noted.
Description: Growth inhibition of the LOX IMVI human tumor cell line is measured as a screen for anti-cancer activity. Cells are grown in 96 well plates and exposed to the test compound for 48 hours. Compounds are tested at a single concentration, which is 10^-5 M for most compounds. The reported endpoint is percent growth (GI% or GIPRCNT), where numbers from 0 - 100% represent growth inhibition, and numbers from -100% - 0 represent cell death. For example, a value of 40 represents 60% growth inhibition. A value of 0 means no net growth occurred over the course of the experiment. A value of -40 indicates 40% of cells at the beginning of the experiment died by the end of the experiment. A value of -100 means all cells are dead at the end of the experiment.
NCI-60 Human Tumor Cell Lines Screen was performed using the standard one-dose NCI protocol, which is described in more detail at https://dtp.cancer.gov/discovery_development/nci-60/default.htm.
Compounds with GIPRCNT values below 10 were considered active. Activity score was based on GIPRCNT using the following formula: […]
Score is 0 for GIPRCNT values of 100 or above, 50 for GIPRCNT values of 0, and 100 for GIPRCNT values of -100.

Compound	growth
COc1ccc(C/C(C)=C(\c2ccc(OCCN3CCOCC3)cc2)c2ccc(OC(=O)Cc3ccccc3)cc2)cc1	-94.1% (active)
CC12CC=CCC1CCC1C2CCC2(C)C(c3ccc(=O)oc3)CCC12O (stereo not given)	-78% (active)
O=C1NC(=O)C(=Cc2cn(CCCCCCn3c4ccccc4c(=O)c4ccccc43)c3ccccc23)C(=O)N1	83.8%
CCn1nccc1NC(=O)C(=O)c1cn(Cc2ccc(F)cc2)c2cccc(OC)c12	84.2%
Cc1ccc(Nc2nc3c(s2)C2=CC[C@@H]4[C@H](CC[C@]5(C)C(=O)CC[C@@H]45)[C@@]2(C)CC3)cc1	21.3%
O=C1C2CCC1C(N1CCCC1)CC2 (stereo not given)	97.8%
NC(CCl)CCl	106%
C[N+]12CN3CN(CN(C3)C1)C2	99.7%
OCCCCCNC1CCCCC1	101%
C[C@]12C[C@@H](CO)[C@H](O)C[C@@H]1CC[C@@H]1[C@@H]2CC[C@]2(C)[C@@H](O)CC[C@@H]12	93.8%
CC(C)=CCC/C(C)=C/C=N\N=C(/N)N[N+](=O)[O-]	94.8%
NC(=O)c1c(Br)n(C2OC(CO)C(O)C2O)c2ncnc(N)c12 (stereo not given)	1.47% (active)
Nc1ccc(OCCNS(=O)(=O)c2cccc(S(=O)(=O)F)c2)c(Cl)c1	94.2%
COC(C(=O)[C@@H](O)[C@@H](C)O)[C@@H]1Cc2cc3cc(O[C@H]4C[C@@H](O[C@H]5C[C@@H](O)[C@H](O)C(C)O5)[C@H](O)C(C)O4)c(C)c(O)c3c(O)c2C(=O)[C@H]1O[C@H]1C[C@@H](O[C@H]2C[C@@H](O[C@H]3C[C@@H](O)[C@@H](O)C(C)O3)[C@@H](O)C(C)O2)[C@H](O)C(C)O1 (stereo not given in full)	-10.6% (active)
O=[N+]([O-])/C=C\c1ccc(Cl)c(Cl)c1	-30.7% (active)
CC[C@H](C)[C@H](NC(=O)C12CC(NC(C)=O)(C1)C2)C(=O)N(C)[C@H](C[C@@H](OC(C)=O)c1nc(C(=O)N[C@@H](Cc2ccccc2)C[C@H](C)C(=O)OC)cs1)C(C)C	16.5%
CC(C)CCC1(CCCl)C(=O)NC(=O)NC1=O	97%
COC(=O)[C@@H](C[C@H](Cc1ccccc1)NC(=O)c1csc([C@@H](C[C@H](C(C)C)N(C)C(=O)[C@@H](NC(=O)[C@H]2CCCCN2C)C(C)C)OC(C)=O)n1)NC(=O)OCc1ccccc1	14.7% [9.5 µM]
CC1=C2[C@@H](CC1)[C@]1(C)O[C@@](C(C)C)(C[C@H]1O)[C@H]2OC(=O)C1CC1c1ccccc1 (stereo not given in full)	93.3%
COc1ccc(O)c(CNC(=O)CN2CCCC2=O)c1	99.4%

Compound	growth
CC(=O)Oc1ccccc1C(=O)NCCC[Se]C#N	-49% (active)
CCCCOc1ccc(C(N)Cc2ccccc2)cc1 (stereo not given)	80%
CCC(O)(CN)c1ccccc1 (stereo not given)	105%
CC[C@]12C=CCN3CC[C@]4(C(=C(C(=O)OC)C1)Nc1cc(OC)c(OC(C)=O)cc14)[C@@H]32	-24% (active)
CC(CO)NC1CCCCC1 (stereo not given)	94.3%
Oc1ccc2c3c1OC1[C@@H](O)CC[C@@]4(O)[C@@H](C2)N(CC2CCC2)CC[C@]314 (stereo not given in full)	97.3%
CC(=O)O[C@H](C[C@H](C(C)C)N(C)C(=O)[C@@H](NC(=O)[C@H]1CCCCN1C)C(C)C)c1nc(C(=O)N[C@@H](Cc2ccccc2)C[C@H](C)C(=O)O)c(CCOCc2ccccc2)s1	11.8%
CC1(C)CN1P(=O)(N1CC1(C)C)N1CC1(C)C (stereo not given)	103%
O=C(O)C(Cl)(Cl)C(F)(F)F	106%
COC(=O)[C@@H](C)C[C@H](Cc1ccccc1)NC(=O)c1cccc([C@@H](C[C@H](C(C)C)N(C)C(=O)[C@@H](NC(=O)[C@H]2CCCCN2C)C(C)C)OC(C)=O)n1	13.6%
O=P(N1CC1)(N1CC1)N1CCc2ccccc21	93.3%
Clc1ccc(N2COOC3(OOC2)C2CC4CC(C2)CC3C4)cc1	-83.1% (active)
O=C1C(N2CC2)=C(N2CC2)C(=O)C(N2CC2)=C1N1CC1	-61.5% (active)
C#Cc1ccc2c(c1)C(c1ccccc1)=NCC(=O)N2C	44.4%
CC[C@H](C)[C@H](NC(=O)[C@H]1CCCCN1C)C(=O)N(C)[C@H](C[C@@H](OC(C)=O)c1nc(C(=O)N[C@@H](Cc2ccccc2)C[C@H](C)C(=O)OC)cs1)C(C)C	8.61% (active)
Cc1ccc(S(=O)(=O)C(Cl)(Cl)Cl)cc1	98.3%
COC(=O)[C@@H](C)C[C@H](Cc1ccccc1)NC(=O)c1csc([C@@H](C[C@H](C(C)C)N(C)C(=O)[C@@H](NC(=O)[C@H]2CCCCN2C)C2CCCCC2)OC(C)=O)n1	12.5%
Brc1ccc2c(c1)c(-c1nc(-c3c[nH]c4ncccc34)cs1)cn2CCN1CCOCC1	66.7%
COC(=O)[C@@H](C)C[C@H](Cc1ccccc1)NC(=O)c1csc([C@@H](C[C@H](C(C)C)N(C)C(=O)[C@@H](NC(=O)[C@H]2CCCN2C)C2CC2)OC(C)=O)n1	15%
CN1C(=O)N[C@H]2[C@@H]3NC(=O)c4ccc(Br)n4[C@@H]3C[C@]21O	-42% (active)
